In paper PMC11062922 (Nature Chemical Biology, 2023) one finds potency estimated from few doses data, which are given here for eleven compounds.

What all share (parameters): species or system human, MV4-11 + K-562 + COLO205 + SK-N-BE2 + OVCAR-8
In assay [1] the test system is DYRK1A. The following applies: read-out: apparent Kd, compound concentrations: 100 nM and 1000 nM (sheet 'Samples'), n = 1.
The subject of assay [2] is ACVR1B. The following applies: read-out: apparent Kd, compound concentrations: 100 nM and 1000 nM (sheet 'Samples'), n = 1.
The test system of assay [3] is ACVR1. The settings on record: read-out: apparent Kd, compound concentrations: 100 nM and 1000 nM (sheet 'Samples'), n = 1.
The test system of assay [4] is EPHA1. The settings on record: read-out: apparent Kd, compound concentrations: 100 nM and 1000 nM (sheet 'Samples'), n = 1.
Assay [5] has as its system SIK2. The settings on record: read-out: apparent Kd, compound concentrations: 100 nM and 1000 nM (sheet 'Samples'), n = 1.
The test system of assay [6] is TGFBR1. The following applies: read-out: apparent Kd, compound concentrations: 100 nM and 1000 nM (sheet 'Samples'), n = 1.
Assay [7] has as its system ZAK. The settings on record: read-out: apparent Kd, compound concentrations: 100 nM and 1000 nM (sheet 'Samples'), n = 1.
Assay [8] concerns DDR1. The following applies: read-out: apparent Kd, n = 1.
Assay [9] has as its system EGFR. The following applies: read-out: apparent Kd, n = 1.
In assay [10] the test system is FLT3. The settings on record: read-out: apparent Kd, n = 1.
The subject of assay [11] is TNK1. The following applies: read-out: apparent Kd, n = 1.
The test system of assay [12] is AKT2. The settings on record: read-out: apparent Kd; compound concentrations: 100 nM and 1000 nM (sheet 'Samples'), CATDS: 4.5642212363568399E-2; n = 1.
The test system of assay [13] is GSK3A. The following applies: read-out: apparent Kd, compound concentrations: 100 nM and 1000 nM (sheet 'Samples'), n = 1.
The subject of assay [14] is AURKB. The settings on record: read-out: apparent Kd, n = 1.
Assay [15] concerns CSK. The settings on record: read-out: apparent Kd, compound concentrations: 100 nM and 1000 nM (sheet 'Samples'), n = 1.
Assay [16] concerns LYN. The settings on record: read-out: apparent Kd, compound concentrations: 100 nM and 1000 nM (sheet 'Samples'), n = 1.
Assay [17] has as its system SRC. The settings on record: read-out: apparent Kd, compound concentrations: 100 nM and 1000 nM (sheet 'Samples'), n = 1.
For assay [18], the system named is GSK3B. The following applies: read-out: apparent Kd; compound concentrations: 100 nM and 1000 nM (sheet 'Samples'), CATDS: 0.25409844627903599; n = 1.
[19] abbreviates: compound concentrations:100 nM and 1000 nM (sheet 'Samples').

Like-named read-outs stand apart in the source and are kept apart here.

On to `O=C1N=C(N[C@@H](CO)c2ccccc2)S/C1=C\c1ccc2ncccc2c1` [RO4554340-000], for which the potency estimated from few doses in assay [1] (CATDS: 0.16734351378465701) was 1030 nM.
With `Cl.Oc1cccc(Nc2ccnc3cc(-c4ccncc4)ccc23)c1` [GW494601A], the potency estimated from few doses in assay [2] (CATDS: 4.2820592961585899E-2) was 73.7 nM; in assay [3] (CATDS: 4.3782572898148998E-2), 69 nM; in [4] (CATDS: 8.3232336419421196E-2), 14.3 nM; in assay [5] (CATDS: 2.1329898966899598E-2), 1020 nM; in [6] (CATDS: 2.26052406331183E-2), 762 nM; in assay [7] (CATDS: 1.9718010562251101E-2), 1580 nM.
`CS(=O)(=O)Cc1ccc(Nc2nccc(-c3c(-c4cccc(NC(=O)C5CCCCC5)c4)nn4ncccc34)n2)cc1` [GSK350559A]: the potency estimated from few doses was 401 nM in assay [8] (setting [19]), 1890 nM in assay [9] (setting [19]), 660 nM in assay [10] (setting [19]) and 261 nM in assay [11] (setting [19]).
In the case of `COc1ccc(Nc2nccc(N3CCC(NC(=O)Nc4ccc5c(c4)OCO5)C3)n2)cc1` (stereo not shown) [GSK1379745A], the potency estimated from few doses in [12] is 1150 nM.
For the compound `O=C1N=C(NCCc2cccc(F)c2)S/C1=C\c1ccc2ncccc2c1` [RO4508344-000], the potency estimated from few doses in [1] (CATDS: 0.105735187935075) was 750 nM; in assay [10] (compound concentrations: 100 nM and 1000 nM (sheet 'Samples'), CATDS: 0.14042863340460501), 431 nM.
For the compound `Cl.O=C1N=C(NCc2ccccn2)S/C1=C\c1ccc2ncccc2c1` [RO4874953-001], the potency estimated from few doses in [1] (CATDS: 0.10050944146971801) was 893 nM; in assay [13] (CATDS: 8.1690756727002906E-2), 1370 nM.
For `CCn1cc(-c2ccnc3[nH]c(-c4cccc(CN(C)C)c4)cc23)c(-c2ccc(NC(=O)N(C)C)cc2)n1` [GSK1070916], the potency estimated from few doses is 594 nM in assay [14] (setting [19]) and 869 nM in assay [8] (setting [19]).
For the compound `CC(C)c1nc(-c2cccc(NS(=O)(=O)c3ccccc3)c2)c(-c2ccnc(Nc3ccc4c(c3)CN(C)CC4)n2)s1` [GSK1649598A], the potency estimated from few doses was 628 nM in assay [2] (CATDS: 1.6553743316138101E-2); 1250 nM in assay [3] (CATDS: 1.3619919375172601E-2); 433 nM in assay [15] (CATDS: 1.8899514592430999E-2); 1520 nM in assay [8] (compound concentrations: 100 nM and 1000 nM (sheet 'Samples'), CATDS: 1.30172526981645E-2); 298 nM in assay [9] (compound concentrations: 100 nM and 1000 nM (sheet 'Samples'), CATDS: 2.2005426873151199E-2); 358 nM in assay [16] (CATDS: 2.0380924471609701E-2). For the same compound, the potency estimated from few doses in [5] (CATDS: 1.6344481967555599E-2) was 653 nM; in [17] (CATDS: 1.45663528778369E-2), 960 nM; in [11] (compound concentrations: 100 nM and 1000 nM (sheet 'Samples'), CATDS: 3.1602555545839801E-2) it was 141 nM; in [7] (CATDS: 1.7977927791487699E-2), 495 nM.
In the case of `Cc1ccc(O)cc1Nc1ccnc2cc(-c3ccc(CN4CCCCC4)o3)ccc12` [GW557777X], the potency estimated from few doses in assay [2] (CATDS: 2.3041961266034101E-2) is 60.3 nM; in assay [3] (CATDS: 2.9506962076646302E-2), 25.6 nM; in [15] (CATDS: 1.5702412967624198E-2) it was 358 nM; in assay [8] (compound concentrations: 100 nM and 1000 nM (sheet 'Samples'), CATDS: 1.3388843859825601E-2) it was 1100 nM; in assay [16] (CATDS: 1.9191353458574801E-2) it was 128 nM; in [5] (CATDS: 1.7387307110144301E-2) it was 205 nM. Moreover, the potency estimated from few doses was 60.3 nM in [17] (CATDS: 2.30493923024673E-2), 377 nM in [6] (CATDS: 1.55635860325104E-2) and 672 nM in assay [7] (CATDS: 1.4248568360294899E-2).
On to `Cn1cc(C2=C(c3cn(CCCO)c4ccccc34)C(=O)NC2=O)c2ccccc21` [RO0317377-000], for which the potency estimated from few doses was 311 nM in assay [13] (CATDS: 0.248455440441466) and 301 nM in assay [18].
Turning to `COc1cc(Nc2ccnc3cc(-c4ccncc4)ccc23)cc(OC)c1OC.Cl` [GW494610A], the potency estimated from few doses in assay [2] (CATDS: 6.2055393770244598E-2) is 76.5 nM; in [3] (CATDS: 8.6839126385756693E-2), 38.3 nM; in assay [14] (compound concentrations: 100 nM and 1000 nM (sheet 'Samples'), CATDS: 5.7571781244095399E-2), 90.3 nM; in assay [15] (CATDS: 2.2928225838280001E-2) it was 1390 nM; in assay [4] (CATDS: 0.10844818822907799), 25.4 nM; in [5] (CATDS: 2.3854628716910201E-2), 1170 nM. Besides, the potency estimated from few doses in [6] (CATDS: 2.6595956704932502E-2) is 765 nM.
